According to the supplement of paper PMC11018630:
Structures can show the parent of a compound that is named as a salt. ± gives the standard deviation of the averaged measurements. Over roughly 1,100 compounds, “day of extracellular matrix detachment from plate” has its median near 16; the lowest 2% begin near 10. The entries come from a sample that favours the lowest values as a whole.

Tested on: RDEB dermal fibroblasts EB71
Test: day of extracellular matrix detachment from plate (days); higher = delayed detachment (less fibrotic matrix)
Details: compound concentration: 10 uM

| Compound | day of extracellular matrix detachment from plate |
| --- | --- |
| O=C(O)CCC(=O)c1ccc(-c2ccccc2)cc1 [Fenbufen] | 13 |
| Nc1nc(=O)n([C@@H]2CS[C@H](CO)O2)cc1F [Emtricitabine] | 19.3 ± 6.3 |
| O=c1ccn([C@@H]2O[C@H](CO)[C@@H](O)[C@H]2O)c(=O)[nH]1 [Uridine] | 12 |
| COc1ccc(CC2c3cc(OC)c(OC)cc3CC[N+]2(C)CCC(=O)OCCCCCOC(=O)CC[N+]2(C)CCc3cc(OC)c(OC)cc3C2Cc2ccc(OC)c(OC)c2)cc1OC (stereo not given) [Atracurium Besylate] | 15.7 ± 6.3 |
| COc1ccc(C[C@@H]2c3cc(OC)c(OC)cc3CC[N@+]2(C)CCC(=O)OCCCCCOC(=O)CC[N@@+]2(C)CCc3cc(OC)c(OC)cc3[C@H]2Cc2ccc(OC)c(OC)c2)cc1OC [Cisatracurium Besylate] | 10 ± 1.7 |
| CCC(=O)O[C@@H](O[P@](=O)(CCCCc1ccccc1)CC(=O)N1C[C@H](C2CCCCC2)C[C@H]1C(=O)O)C(C)C [Fosinopril Sodium] | 19 |
| OC(Cn1cncn1)(Cn1cncn1)c1ccc(F)cc1F [Fluconazole] | 12.7 ± 2.9 |
| Nc1ccc(C(=O)NCC(=O)O)cc1 [Sodium 4-aminohippurate Hydrate] | 13 |
| Cn1c(=O)c2c(ncn2CC2OCCO2)n(C)c1=O [Doxofylline] | 13 |
| CN(C)CCC[C@@]1(c2ccc(F)cc2)OCc2cc(C#N)ccc21 [Escitalopram Oxalate] | 13 |
| OC[C@@H](O)[C@@H](O)[C@H](O)[C@@H](O)CO [Sorbitol] | 16 |
| O=C[C@H](O)[C@@H](O)[C@H](O)CO [Xylose] | 10 ± 1.7 |
| OC[C@@H](O)[C@@H](O)[C@H](O)[C@H](O)CO [D-Mannitol] | 13.7 ± 8.1 |
| COc1cc2ncnc(Nc3ccc(F)c(Cl)c3)c2cc1OCCCN1CCOCC1 [Gefitinib (ZD1839)] | 29.4 ± 6 |
| N#C[C@@H]1C[C@@H]2C[C@@H]2N1C(=O)[C@@H](N)C12CC3CC(CC(O)(C3)C1)C2 [Saxagliptin hydrate] | 16.3 ± 1.1 |
| CCCc1nc(C)c2c(=O)nc(-c3cc(S(=O)(=O)N4CCN(CC)CC4)ccc3OCC)[nH]n12 [Vardenafil HCl Trihydrate] | 16 |
| COC(=O)C1=C(C)NC(C)=C(C(=O)OCCN2CCN(C(c3ccccc3)c3ccccc3)CC2)C1c1cccc([N+](=O)[O-])c1 (stereo not given) [Manidipine] | 20.3 ± 2.3 |
| COC(=O)C1=C(C)NC(C)=C(C(=O)OCCN2CCN(C(c3ccccc3)c3ccccc3)CC2)C1c1cccc([N+](=O)[O-])c1 (stereo not given) [Manidipine 2HCl] | 18.3 ± 4 |
| O=C(c1cc(Cc2n[nH]c(=O)c3ccccc23)ccc1F)N1CCN(C(=O)C2CC2)CC1 | 27.8 ± 5.5 |
| CC1(C)S[C@@H]2[C@H](NC(=O)C(C(=O)O)c3ccccc3)C(=O)N2[C@H]1C(=O)O (stereo not given in full) [Carbenicillin disodium] | 18 |
| CSc1nc2cc(Cl)c(Oc3cccc(Cl)c3Cl)cc2[nH]1 [Triclabendazole] | 13 |
| CN(C)/N=N/c1[nH]cnc1C(N)=O [Dacarbazine] | 11 |
| CCC[C@H](N[C@@H](C)C(=O)N1[C@H](C(=O)O)C[C@@H]2CCCC[C@@H]21)C(=O)OCC [Perindopril Erbumine] | 21 ± 1.7 |
| OC(CCN1CCCC1)(c1ccccc1)C1CCCCC1 (stereo not given) [Procyclidine HCl] | 16 ± 1.7 |

| Compound | day of extracellular matrix detachment from plate |
| --- | --- |
| CC1(C)[C@H](C(=O)O)N2C(=O)C[C@H]2S1(=O)=O [Sulbactam] | 10 ± 1.7 |
| C[C@]1(Cn2ccnn2)[C@H](C(=O)O)N2C(=O)C[C@H]2S1(=O)=O [Tazobactam] | 20 ± 1.7 |
| CC1(C)S[C@@H]2[C@H](NC(=O)Cc3ccccc3)C(=O)N2[C@H]1C(=O)O [Penicillin G Sodium] | 13 |
| CC1(C)[C@H](C(=O)O)N2C(=O)C[C@H]2S1(=O)=O [Sulbactam sodium] | 11 ± 1.7 |
| CC(C)(Oc1ccc(Cl)cc1)C(=O)O [Clofibric Acid] | 13 |
| CC(=O)O[C@]1(C(C)=O)CC[C@H]2[C@@H]3C[C@H](C)C4=CC(=O)C=C[C@]4(C)[C@@]3(F)[C@@H](O)C[C@@]21C [Fluorometholone Acetate] | 27.2 ± 3.5 |
| N#CC(c1ccc(Cl)cc1)c1c(Cl)cc(-n2ncc(=O)[nH]c2=O)cc1Cl (stereo not given) [Diclazuril] | 15.7 ± 6.3 |
| O=C(O)CCc1nc2ccccc2[nH]1 [Procodazole] | 13 |
| N#C/C(=C1/SC[C@@H](c2ccc(Cl)cc2Cl)S1)n1ccnc1 [Luliconazole] | 13 |
| C[N+]1(C)CCC(OC(=O)C(O)(c2ccccc2)C2CCCC2)C1 (stereo not given) [Glycopyrrolate] | 20.3 ± 2.9 |
| CCN(CC)CCOCCOC(=O)C(CC)(CC)c1ccccc1 [Oxeladin Citrate] | 13 |
| CN1C2=CC(=O)/C(=N\NC(N)=O)C=C2CC1S(=O)(=O)O (stereo not given) [Carbazochrome sodium sulfonate (AC-17)] | 16.7 ± 2.3 |
| C/C(O)=C(\C#N)C(=O)Nc1ccc(C(F)(F)F)cc1 [Teriflunomide] | 13 |
| C[C@](N)(Cc1ccc(O)c(O)c1)C(=O)O [Methyldopa] | 10.3 ± 1.1 |
| C[C@@](Cc1ccc(O)c(O)c1)(NN)C(=O)O [Carbidopa] | 15.7 ± 6.3 |
| NCCc1ccc(O)c(O)c1 [Dopamine HCl] | 15.7 ± 6.3 |
| CO/N=C(\C(=O)N[C@@H]1C(=O)N2C(C(=O)O)=C(COC(N)=O)CS[C@H]12)c1ccco1 [Cefuroxime sodium] | 17 |
| NCCCCC(NC(=O)C1CCCN1C(=O)C1CSSCC(N)C(=O)NC(Cc2ccc(O)cc2)C(=O)NC(Cc2ccccc2)C(=O)NC(CCC(N)=O)C(=O)NC(CC(N)=O)C(=O)N1)C(=O)NCC(N)=O (stereo not given) [Lypressin Acetate] | 23 ± 1.7 |
| COc1cc(Nc2ncc3c(n2)-c2ccc(Cl)cc2C(c2c(F)cccc2OC)=NC3)ccc1C(=O)O [Alisertib (MLN8237)] | 25 |
| CC[C@H](NC(=O)[C@H](C)NC)C(=O)N1C[C@@H](O)C[C@H]1Cc1c(-c2[nH]c3cc(F)ccc3c2C[C@@H]2C[C@H](O)CN2C(=O)[C@H](CC)NC(=O)[C@H](C)NC)[nH]c2cc(F)ccc12 [Birinapant] | 19 ± 6.9 |
| CC(=O)O[C@]1(C(C)=O)CC[C@H]2[C@@H]3C[C@H](C)C4=CC(=O)CC[C@]4(C)[C@H]3CC[C@@]21C [Medroxyprogesterone acetate] | 19.3 ± 6.3 |
| [I-].[K+] [Potassium Iodide] | 15.7 ± 6.3 |
| CCN1CC(CCN2CCOCC2)C(c2ccccc2)(c2ccccc2)C1=O (stereo not given) [Doxapram HCl] | 18 |
| CN(C)CCc1c[nH]c2ccc(CS(=O)(=O)N3CCCC3)cc12 [Almotriptan Malate] | 19.3 ± 6.3 |

| Compound | day of extracellular matrix detachment from plate |
| --- | --- |
| NC(=O)Cc1cccc(C(=O)c2ccccc2)c1N [Nepafenac] | 14.3 ± 2.9 |
| CN1CCC(=C2c3ccccc3CCc3cccnc32)CC1 [Azatadine dimaleate] | 18 |
| Cc1ccc(NC(=O)c2ccc(CN3CCN(C)CC3)cc2)cc1Nc1nc(-c2cccnc2)cs1 [Masitinib (AB1010)] | 36 |
| CC(C)(C)c1nc(-c2cccc(NS(=O)(=O)c3c(F)cccc3F)c2F)c(-c2ccnc(N)n2)s1 | 32.5 ± 2.1 |
| CO/N=C(\C(=O)N[C@@H]1C(=O)N2C(C(=O)OCOC(=O)C(C)(C)C)=C(/C=C\c3scnc3C)CS[C@H]12)c1csc(N)n1 [Cefditoren pivoxil] | 15.7 ± 6.3 |
| CCOC(=O)[C@H](CCc1ccccc1)N[C@H]1CS[C@H](c2cccs2)CN(CC(=O)O)C1=O [Temocapril HCl] | 19.3 ± 6.3 |
| CCC[S+]([O-])c1ccc2[nH]c(NC(=O)OC)nc2c1 (stereo not given) [Albendazole Oxide] | 16 |
| CC1(C)S[C@@H]2[C@H](NC(=O)[C@H](N)c3ccc(O)cc3)C(=O)N2[C@H]1C(=O)O [Amoxicillin Sodium] | 15.7 ± 6.3 |
| CC1(C)S[C@@H]2[C@H](NC(=O)[C@H](N)c3ccc(O)cc3)C(=O)N2[C@H]1C(=O)O [Amoxicillin] | 16.7 ± 2.3 |
| CC(C)C(=O)Oc1ccc(CO)cc1[C@H](CCN(C(C)C)C(C)C)c1ccccc1 [Fesoterodine Fumarate] | 15.7 ± 6.3 |
| O=C(O)c1ccccc1 [Benzoic Acid] | 13 |
| Cc1nc(=O)c2cc(CN(C)c3ccc(C(=O)N[C@@H](CCC(=O)O)C(=O)O)s3)ccc2[nH]1 [Raltitrexed] | 25 |
| NS(=O)(=O)c1cc2c(cc1Cl)N=C(CSCc1ccccc1)NS2(=O)=O [Benzthiazide] | 13 |
| CC(=O)O[C@]1(C(C)=O)CC[C@H]2[C@@H]3C=C(Cl)C4=CC(=O)CC[C@]4(C)[C@H]3CC[C@@]21C [Chlormadinone acetate] | 26.2 ± 10 |
| CO[C@@H]1[C@@H](OC(N)=O)[C@@H](O)[C@H](Oc2ccc3c(O)c(NC(=O)c4ccc(O)c(CC=C(C)C)c4)c(=O)oc3c2C)OC1(C)C [Novobiocin Sodium] | 15.7 ± 6.3 |
| O=S(=O)(O)Oc1ccc(C(c2ccc(OS(=O)(=O)O)cc2)c2ccccn2)cc1 [Sodium Picosulfate] | 14.5 ± 4 |
| Cc1cccc(C)c1NC(=O)C1CCCCN1C (stereo not given) [Mepivacaine HCl] | 16.5 ± 6.2 |
| C[N+](C)(C)CCO.[Cl-] [Choline Chloride] | 13 |
| O=C(CCCCCCNC(=O)c1cnc(N(c2ccccc2)c2ccccc2)nc1)NO [Rocilinostat (ACY-1215)] | 27 |
| Cc1nnc(C(C)C)n1C1C[C@H]2CC[C@@H](C1)N2CC[C@H](NC(=O)C1CCC(F)(F)CC1)c1ccccc1 (stereo in doubt) [Maraviroc] | 12 |
| NC[C@H]1CC[C@H](C(=O)O)CC1 [Tranexamic Acid] | 23 ± 1.7 |
| CC1(O)CCC(C(C)(C)O)CC1 (stereo not given) [Terpin (hydrate)] | 17 |
